Screening results: PubChem, National Center for Advancing Translational Sciences (NCATS)
Shown are actives, neighbours in structure and some others; about 2.1% of the full set was active somewhere.
FUS yeast rescue: qHTS for Suppressors of FUS Proteinopathy: Primary screen using FUS-linked yeast assay; S. cerevisiae FUS-expressing, growth rescue, OD600, 24 h; Potency, µM (top dose mostly 76.6 µM), hits mostly activators; hit rate 0.24% among 390,000;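 note: plate controls were DMSO vehicle for no effect and reference control for full effect; nearly all actives have a fitted effect of over 55% in size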
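Cultures pregrown in 2.5% raffinose medium are shifted to minimal medium containing 2% galactose to express toxic FUS. Compounds are tested at several concentrations. After 24hr at 30C, growth is quantified at 600 nm absorbance.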
TDP-43 yeast inh: qHTS of TDP-43 Inhibitors; TDP-43 expressing yeast growth rescue, BacTiter-Glo, 24 h; Potency, µM (top dose mostly 46.1 µM), for the others: at the highest dose growth rescue (activation), hits mostly activators; hit rate 1.8% among 410,000; note: % of control where 0% means no effect; nearly all actives have a fitted effect of over 50% in size
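Yeast expressing TDP-43 (pregrown in raffinose, seeded at OD600=0.02 in galactose medium) exposed to compounds 24 hr at 30 deg C. Growth read by BacTiter-Glo luminescence; rescue of toxicity appears as increased signal.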
aSyn rescue: qHTS of alpha-syn Inhibitors | Yeast expressing alpha-synuclein, growth rescue, BacTiter-Glo, 24 h | Potency, µM (series often up to 46.1 µM), for the others: at the highest dose growth rescue (activation), usual class: activators | hit rate 0.14% among 370,000 | AID 652106, 2013; note: % of control where 0% means no effect; nearly all actives have a fitted effect of over 65% in size
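Rescue of yeast growth: cells expressing toxic alpha-synuclein, induced in galactose at OD600 0.02, incubated with compound 24 h at 30 C. ATP luminescence quantified growth; inhibitors of toxicity appear as activators.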
Abeta yeast res: qHTS for compounds that reverse cellular toxicity of Amyloid beta (A-beta) peptide in yeast: Primary Screen; yeast expressing A-beta42, growth rescue, OD600, 48 h; response scale: 0% DMSO, 100% iron-clioquinol control; Potency, µM (series often up to 46.1 µM), usual class: activators; hit rate 0.063% among 410,000; AID 1347071, 2019; note: nearly all actives have a fitted effect of over 55% in size
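Growth rescue measured by 600 nm absorbance after 48 h yeast culture at 30 C with compound. Values normalized between DMSO and an equimolar ferric chloride plus clioquinol control.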
* marks the source's active call; other numbers are inactive results; i = inactive; ? = inconclusive; · = no result shown. Calls come from the whole dose curve; as a rule, active = well fitted curve in the direction sought with a large enough effect; inconclusive = small, poorly fitted or top-dose-only effect, or another doubt; inactive = no such curve, though single readings can be large; an effect the other way counts as inactive or inconclusive. Potency is the fitted concentration of half-maximal effect.

SMILES	FUS yeast rescue	TDP-43 yeast inh	aSyn rescue	Abeta yeast res
CC1CCCN(C(=O)CSc2c3c(nc4cc(Cl)ccc24)CCCC3)C1 (centres undefined)	i	18µM*	·	i
Cc1ccccc1-c1cc(-c2ccccc2O)n[nH]1	i	11µM*	7%	i
Nc1ncnc2c1ncn2[C@@H]1O[C@H](COP(=O)(O)OP(=O)(O)OP(=O)(O)OP(=O)(O)OC[C@@H]2O[C@H](n3cnc4c(N)ncnc43)[C@@H](O)[C@H]2O)[C@@H](O)[C@H]1O	·	·	7.3µM*	·
O=C(Nc1cc(Cl)cc(Cl)c1)c1ccc(F)c(S(=O)(=O)NCc2ccccc2Cl)c1	i	13%	·	i
Cc1cc(C)c2sc(NC(=O)C3=COCCO3)nc2c1	?	18µM*	-2%	i
CC(Sc1n[nH]c(N)n1)C(=O)C12CC3CC(CC(C3)C1)C2 (centres undefined)	i	-2%	-3%	i
COc1ccc(/C(N)=N/OC(=O)CC2CCCCC2)cc1	i	3.2µM*	-25%	i
O=C(C1=C(O)C(=O)N(c2ncccn2)C1c1ccc(Cl)cc1)c1ccco1 (centres undefined)	32µM*	0%	6%	i
COC(=O)c1sc(=S)sc1C(=O)OC	i	13µM*	?	i
c1ccc(OCCCc2nc(-c3cccnc3)no2)cc1	i	11%	3%	i
O=C(NN=C1CCCCC1)c1ccccc1-n1cccc1	i	9%	3%	i
COc1ccc(-c2nc(S(=O)(=O)c3ccc(C)cc3)c(NCc3ccccc3)o2)cc1	i	10%	·	i
O=c1cc(O)c2ccc(O)cc2o1	i	14µM*	?	i
CC(C)(C)S(=O)N1Cc2cc(C(=O)NCC(F)(F)F)nc(-c3cccc(-c4cccc(F)c4)c3)c2[C@@H]1CCO (some centres undefined)	22µM*	16%	-2%	i
COC(=O)c1ccc(Cn2c(SCC(=O)NCc3ccccc3)nc3ccccc32)cc1	?	35µM*	·	i
Cc1ccc(-n2c(SCC(=O)Nc3ccc(S(=O)(=O)Nc4cc(C)nc(C)n4)cc3)nnc2-c2ccc(C(C)(C)C)cc2)cc1	22µM*	·	·	·
COc1ccc(CCNS(=O)(=O)c2ccc(Br)s2)cc1	i	11µM*	1%	i
Cc1ccc(Nc2nc(CSc3nnc(-c4ccccc4)n3C)cs2)cc1	i	18µM*	10%	i
COc1ccc(N(C)C(=O)c2ccc3c(Cl)c4c(nc3c2)CCCC4)c(OC)c1	?	9%	6%	i
CC1CC(C)(C)NC(=S)N1CC(=O)NCc1ccc2c(c1)OCO2 (centres undefined)	i	-10%	-2%	i
Cc1cc(C)c(Cn2c(C(O)c3ccccc3)nc3ccccc32)c(C)c1 (centres undefined)	?	2%	·	i
O=C(Nc1ccc2c(c1)OCO2)c1cc(C2CCCCN2C(=O)c2ccc3ccccc3c2)on1 (centres undefined)	35µM*	20%	4%	i
COc1cc(C(=O)NCC2CCCO2)cc(Br)c1OCc1ccccc1 (centres undefined)	i	14µM*	3%	i
COc1ccc(-c2cccc(NS(=O)(=O)c3cc(C(F)(F)F)ccc3Cl)c2)nn1	i	6%	·	i
CCCCOc1c(Cl)cc(C(=O)N(Cc2ccc(C)o2)C2CCS(=O)(=O)C2)cc1Cl (centres undefined)	?	?	·	i
Cc1ccc(C(=O)c2cn(Cc3ccccc3C)c3nc(C)ccc3c2=O)cc1	25µM*	?	·	i
CC(C)Oc1ccc(C(=O)OCC(=O)NC2CCCCCC2)cc1	i	?	1%	i
CCc1ccccc1NC(=O)Cn1nnc(C(=O)NCc2ccco2)c1N	i	6%	·	i
CCc1ccc2oc(-c3ccc(OC)cc3)cc(=Nc3cccc(C(=O)O)c3)c2c1	i	12%	-3%	i
NC(=O)c1nsc(C(=O)N(c2ccccc2)C(C(=O)NC2CCCC2)c2ccc3ncccc3c2)c1N (centres undefined)	i	13%	-1%	i
